TDP1 cell CPT: growth inhibition of DT40 Tdp1-/-;hTDP1 cells with camptothecin (screen for TDP1 inhibitors). chicken DT40 Tdp1-/-;hTDP1 cells + 20 nM CPT, ATP luminescence, 48 h. Potency, µM (top dose mostly 46.2 µM), hits mostly inhibitors. hit rate 12% among 420,000. AID 686979; note: nearly all actives have a fitted effect of over 55% in size
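Cell growth measured by CellTiter-Glo luminescence after a minimum 48 h, 37 C compound exposure with 20 nM CPT in Tdp1-knockout DT40 cells stably expressing hTDP1, seeded 400/well; qHTS titration format.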
IL1B secr inh: blocks inflammasome-driven IL-1 beta release | activity change, % at 57.5 µM | AID 743279 | THP-1 LPS/ATP IL-1B secretion, AlphaLISA, 16 h; stronger effect = lower value | hit rate 4.7% among 360,000; in the data active = activity change below about -50%; inconclusive = mostly about -30% to -49%
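Secreted IL-1B measured by AlphaLISA bead assay after 16 h compound exposure of THP-1 cells; compounds (final up to 57.5 uM) added 1 h before LPS (250 ng/mL) and ATP (1.25 mM) stimulation; lower signal means less secretion.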
ELG1 repair inh: blocks ELG1-dependent DNA repair in HEK293T cells; HEK293T ELG1-luciferase reporter, luminescence, 16 h; DNA damage induced by 5-fluorouridine; hit rate 2.3% among 330,000; AID 504467; Potency, µM (series often up to 46.1 µM), most hits filed as inhibitors; note: nearly all actives have a fitted effect of over 55% in size
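5-Fluorouridine DNA damage + compound/DMSO, 2,000 cells/well, 16 h, 37 °C/5% CO2. ONE-Glo, 30 min RT, luminescence. Readout = decrease in reporter signal.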
HT1080NT lethal: kills 2HG-producing HT-1080-NT fibrosarcoma cells | HT-1080-NT fibrosarcoma viability, CellTiter-Glo ATP luminescence, 48 h | Potency, µM (highest dose often 46.1 µM), most hits filed as cytotoxic | hit rate 1.6% among 360,000 | AID 686970;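 note: NT is the 2HG producing partner of a matched IDH1 knockdown line; nearly all actives have a fitted effect of over 55% in size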
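Compounds were tested in concentration-response format on HT-1080-NT cells for 48 hours at 37 degrees C. Cell viability came from CellTiter-Glo luminescence; curves were classified by r2, response magnitude and activity.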
HT1080 IDH1KD tx: toxicity to HT-1080 IDH1 knockdown cells (counter line) | Potency, µM (titrated, usually from 46.1 µM), hits mostly cytotoxic | hit rate 2% among 360,000 | HT-1080 IDH1 knockdown viability, ATP luminescence, 48 h
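Knockdown cells (IDH1KD HT-1080) received compounds 2 h after plating at 750 cells/well and were kept 48 h at 37 °C in 5% FBS RPMI. A CellTiter-Glo luminescence read gave % activity for curve fitting.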
TDP1 cell noCPT: qHTS for Inhibitors of human tyrosyl-DNA phosphodiesterase 1 (TDP1): qHTS in cells in absence of CPT | DT40 Tdp1-/- hTDP1 cells, no CPT, ATP luminescence, 48 h | Potency, µM (top dose mostly 46.2 µM), most hits filed as inhibitors | hit rate 15% among 420,000 | AID 686978, 2013; note: nearly all actives have a fitted effect of over 55% in size
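Chicken DT40 Tdp1-/- cells complemented with human TDP1, screened without camptothecin (DMSO vehicle only), 400 cells/well. Compounds pin-transferred, cells incubated at 37 °C for at least 48 hr. Growth read as ATP-dependent luminescence (CellTiter-Glo, 30 min at RT).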
Hits are given with their value; – = inactive; ? = inconclusive; · = not tested or not shown; [ ] = dose if it differs, or a comment. Most compounds without a hit are left out; they make up all but 19% or so of the library. Unless noted, calls come from the whole dose curve; as a rule, active = well fitted curve in the direction sought with a large enough effect; inconclusive = small, poorly fitted or top-dose-only effect, or another doubt; inactive = no such curve, though single readings can be large; an effect the other way counts as inactive or inconclusive.

SMILES | TDP1 cell CPT | IL1B secr inh | ELG1 repair inh | HT1080NT lethal | HT1080 IDH1KD tx | TDP1 cell noCPT
O=[N+]([O-])c1cc(Cl)c(Cl)c(Cl)c1Cl | – | -93 | – | – | – | ?
Cc1cc2oc(=O)cc(C)c2c2occ(-c3ccc(Cl)cc3)c12 | – | · | · | · | · | –
CC(C)(C)OC(=O)[C@H](Cc1ccccc1)NC(=O)c1[nH]cnc1C(=O)N[C@@H](Cc1ccccc1)C(=O)OCc1ccccc1 | 16µM | – | – | – | – | 23µM
Cc1c(CCC(=O)O)c(=O)n2c([nH]c3ccccc32)c1C#N | – | – | – | – | – | –
Oc1ccccc1Nc1nc(-c2ccccc2O)nc2ccccc12 | – | – | – | – | – | –
COc1ccc(NS(=O)(=O)c2ccc(NC(=O)c3ccc(CN4CCOCC4)cc3)cc2)cc1 | 18µM | ? | – | – | ? | 23µM
COc1ccccc1-c1sc2ccccc2c1C#Cc1ccc(N(C)C)cc1 | – | – | ? | – | – | ?
COCCN(C(=O)c1ccccc1)c1nc(-c2ccc(OC)cc2)cs1 | ? | – | – | – | – | ?
CC(C)CCN1CCN(CC(c2ccccc2)c2ccccc2)CC1CCO (stereo not drawn) | 23µM | – | – | – | – | 21µM
CCOC(=O)c1c(C)n(CC(O)c2ccccc2)c2ccc(O)cc12 (stereo not drawn) | ? | – | ? | – | – | 18µM
NS(=O)(=O)c1ccc(NC(=O)CN2CCN(S(=O)(=O)c3ccc(F)cc3)CC2)cc1 | 21µM | – | – | – | – | 21µM
Cc1cc(C(F)F)n2nc(C(=O)Nc3c(C)cccc3C)nc2n1 | – | · | · | · | · | –
Cc1nn2c(C(F)(F)F)cc(-c3ccc(Cl)cc3)nc2c1C(=O)N1CCOCC1 | – | – | 16µM | – | –[9.24 µM] | –
CCN1CCN(c2cc(C)c3cc(NC(=O)/C=C/c4cccc(Cl)c4)ccc3n2)CC1 | 5.17µM | · | · | · | · | –
O=C(COc1ccccc1Cl)Nc1nc(-c2ccncc2)cs1 | 15µM | – | ? | – | – | 16µM
C=CCOc1cccn2c(N(C=O)Cc3ccc(OC)cc3)c(CC)nc12 | 18.4µM | – | · | – | – | 11.6µM
O=C(O)c1ccc(Br)cn1 | – | – | – | – | – | –
O=C(CN(C1CCCCC1)S(=O)(=O)c1ccc(Cl)cc1)NCc1cccnc1 | ? | – | – | – | – | 16.4µM
Cc1cccc(-c2noc(-c3ccc(NCc4ccccc4)c([N+](=O)[O-])c3)n2)c1 | – | · | · | · | · | –
Cc1cccc(C)c1NC(=O)CSc1nc(-c2ccco2)cc(C(F)(F)F)n1 | ? | – | – | – | – | ?
Cc1c(C(=O)Nc2ccc(Oc3ccccc3)cc2)sc2nc3n(c(=O)c12)CCC3 | ? | – | ? | – | – | 18µM
CCOc1ccc(NC(=O)C2CCN(C(=O)C3CC(=O)N(c4ccc(C)cc4)C3)CC2)cc1 (stereo not drawn) | – | – | – | – | – | ?
CCC(=O)c1ccc(N2CCN(C(=O)c3ccc(F)cc3)CC2)c(F)c1 | 20.6µM | – | – | – | – | 10.3µM
O=S(=O)(Nc1ccccc1N1CCOCC1)c1ccc(Cl)cc1 | ? | – | – | – | – | –
C=CCNc1cc(F)ccc1S(=O)(=O)NCC=C | – | – | – | – | – | –
SMILES | TDP1 cell CPT | IL1B secr inh | ELG1 repair inh | HT1080NT lethal | HT1080 IDH1KD tx | TDP1 cell noCPT
CCC(C(=O)OC)n1cnc2c(cnn2-c2ccc(F)cc2)c1=O (stereo not drawn) | – | · | · | · | · | ?
COc1cc(C(=O)Nc2ccc(N3CCCS3(=O)=O)cc2)c([N+](=O)[O-])cc1OC | – | – | – | – | – | –
Cc1cc(O)cc2c1C1CCC3(C)C(O)CCC3C1C=C2 (stereo not drawn) | ? | – | · | ? | 18µM | 21µM
Cc1ccsc1CN(Cc1ccco1)C(=O)c1ccc(Cl)cc1 | 16µM | · | · | · | · | 13µM
O=C1c2ccccc2S(=O)(=O)N1Cc1ccccc1[N+](=O)[O-] | – | – | – | – | – | –
COc1ccc(C2=CC(=O)CC(c3ccccc3)C2)cc1 (stereo not drawn) | – | – | – | – | – | ?
COc1ccc(Oc2ncc3nc(C)c(=O)n(-c4ccc(OC)cc4)c3n2)cc1 | – | · | · | · | · | ?
Cc1ccc2cc(CN(CC3CCCO3)C(=S)NCc3ccco3)c(=O)[nH]c2c1C (stereo not drawn) | ? | ? | ? | – | ? | 13µM
CC(NC(=O)C1=CC=CN2CCS(=O)(=O)N=C12)c1ccc(Cl)c(Cl)c1 (stereo not drawn) | – | – | – | – | – | –
COc1ccc(Cl)cc1NC(=O)CC1CCCC1 | – | – | ? | – | – | –
COC(=O)c1c(NC(=O)CSc2n[nH]c(N)n2)sc(C)c1C | – | – | – | – | – | –
Cc1onc(-c2ccccc2)c1C(=O)OCC(=O)Nc1ccc2c(c1)OCO2 | – | – | – | – | – | –
S=c1[nH]nc(CSCCOc2ccccc2)o1 | – | – | – | – | – | –
CC(C)c1ccccc1-n1c(SCC(=O)N2CCN(c3ccccc3)CC2)nnc1-c1cccnc1 | 16µM | ? | – | ? | ? | 23µM
Cc1cc(N2CCN(C)CC2)nc2ccc(NC(=O)c3ccc(Br)o3)cc12 | ? | – | – | ? | ? | 18µM
COC(CNC(=O)c1cn(C)c2ccc(S(=O)(=O)N(C)C3CCCCC3)cc2c1=O)OC | – | – | 5.17µM | ? | – | ?
Cc1cc2c(N=O)c(NO)ccc2[nH]1 | 7.3µM | – | – | – | ? | 6.5µM
CCOc1ccc(CNC(=O)c2cccc(NC(=O)N3CCSc4ncccc43)c2)cc1OC | 16µM | · | · | · | · | 16µM
Cc1ccc(-c2nc3cc(Cl)ccc3o2)cc1NC(=O)COc1ccc(F)cc1 | – | · | · | · | · | –
CC(C)NC(=O)c1ccc2c3n(nc2c1)-c1ccc(Cl)cc1CO3 | ? | – | ? | – | – | ?
CCOc1ccccc1NC(=O)Cn1ccn(Cc2ccc(C)cc2)c(=O)c1=O | – | · | · | · | · | –
CC(C)(CO)[C@@H](O)C(=O)NCCCC(=O)O | – | · | · | · | · | –
